# The campaign covered roughly 4,400 compounds. About 390 (8.9%) showed an effect of 50% or more. The sample holds strong results, similar compounds and a random draw of the others, so the mix is not that of the screen.
# System: Trypanosoma brucei
# Test: DNDI: Inhibition of Human African Trypanosomiasis, SBRI 427, in vitro at 2 ug.mL-1
# Type: functional
row,SMILES,% inhibition [%]
1,CCOc1ccccc1CN/C(=N\O)c1ccc(C)nc1Oc1ccc(C)cc1C,99
2,O/N=C(\NCc1ccccn1)c1cccnc1Oc1ccc2oc3ccccc3c2c1,7
3,CSCCN/C(=N\O)c1ccc(C)nc1Oc1cccc(F)c1,12
4,CN(/C(=N\O)c1cccnc1OCc1ccccc1F)c1ccccc1,98
5,CCOc1ccc(Oc2cc(/C(=N/O)NC3CCCC3)ccn2)cc1,53
6,O/N=C(\NCC1CCCO1)c1cccnc1Oc1c(F)c(F)cc(F)c1F (stereo not given),1
7,O/N=C(\NC1CCc2ccccc21)c1ccc(Oc2c(F)c(F)cc(F)c2F)nc1 (stereo not given),19
8,CC1CCC(N/C(=N\O)c2ccc(Oc3ccc(F)cc3)nc2)CC1 (stereo not given),16
9,Cc1ccccc1-c1nc(CN(C)Cc2ccccc2)co1,-2
10,O/N=C(\NC1CCC1)c1ccnc(Oc2cc(Cl)ccc2Cl)c1,95
11,CCOc1ccc(-c2nc(CNC3C[C@H]4C[C@@H]([C@@H]3C)C4(C)C)co2)cc1 (stereo not given in full),-5
12,Cc1ccc(/C(=N/O)NC(C)C)c(Oc2cccc3ccc(C)nc23)n1,31
13,CCc1ccc(Oc2ccc(/C(=N/O)N3CCOCC3)cn2)cc1,3
14,CCc1ccc(Oc2ccc(/C(=N/O)NCc3ccc(OC)cc3)cn2)cc1,22
15,Cc1ccc(Oc2ncccc2/C(N)=N/O)c2c1CCC2,9
16,O/N=C(/c1ccc(Oc2cccc3cccnc23)nc1)n1ccnc1,-3
17,CCOc1ccc(Oc2cc(/C(N)=N/O)ccn2)cc1,7
18,COCCN(Cc1coc(-c2ccccc2Cl)n1)C(C)C,-24
19,N/C(=N\O)c1ccc(Oc2cccc3c2CCCC3)nc1,19
20,Cc1ccc(/C(=N/O)NCC2CCCO2)c(Oc2ccc(F)c(F)c2)n1 (stereo not given),8
21,COc1ccc(Oc2ncccc2/C(=N/O)NCC(C)C)cc1,-7
22,CSc1ccc(Oc2nc(C)ccc2/C(=N/O)NCc2ccc(C)o2)cc1C,12
23,CCOc1ccc(-c2nc(CN(C)C3CCCCC3)co2)cc1,5
24,Cc1ccccc1-c1nc(CN2CC(C)CC(C)C2)co1 (stereo not given),6
25,CCOc1cccc(-c2nc(CN(C)CC#N)co2)c1,15
26,C=COCCCNCc1coc(-c2ccc(OC)cc2)n1,-2
27,O/N=C(/c1cccnc1Oc1c(F)cccc1F)N1CCC2CCCCC2C1 (stereo not given),-13

row,SMILES,% inhibition [%]
1,Brc1ccccc1-c1nc(CNC23C[C@H]4C[C@@H](C2)C[C@@H](C3)C4)co1,48
2,O/N=C(\NC1CCCCC1)c1cccnc1Oc1ccc2ccccc2c1,99
3,O=[N+]([O-])c1ccc(N2CCN(Cc3coc(-c4cccc(F)c4)n3)CC2)cc1,-6
4,COc1ccc(Oc2nc(C)ccc2/C(=N/O)NCc2cccc(OC)c2)cc1,25
5,O/N=C(\NCc1ccccc1F)c1cccnc1OCC(F)(F)F,-12
6,Cc1ccc(Oc2nc(C)ccc2/C(=N/O)NCc2ccco2)cc1,37
7,COc1ccc(CN/C(=N\O)c2ccc(Oc3cccc4c3CCCC4)nc2)cc1,32
8,CCC(CC)N/C(=N\O)c1cccnc1OCc1ccccc1,94
9,c1ccc2c(-c3nc(CNCCN4CCOCC4)co3)cccc2c1,7
10,Fc1cccc(-c2nc(CN3CCN(c4cccc(Cl)c4)CC3)co2)c1,17
11,Clc1ccccc1-c1nc(CN2CC=CCC2)co1,14
12,CN(Cc1coc(-c2ccco2)n1)C1CCCCC1,11
13,COc1cc(C)ccc1Oc1nc(C)ccc1/C(=N/O)NCCSC,-7
14,CC(=O)c1ccc(N2CCN(Cc3coc(-c4ccccc4Cl)n3)CC2)cc1,-7
15,COCCN(CCOC)Cc1coc(-c2cccc(C)c2)n1,13
16,CCC(C)(C)N/C(=N\O)c1ccc(Oc2cc(C)cc(C(C)C)c2)nc1,91
17,COc1ccc(-c2nc(CN3CCC(N4CCCC4)CC3)co2)cc1,-12
18,CCc1nc(C)cn1Cc1coc(-c2cccc(OC)c2)n1,-9
19,C=CCc1ccc(Oc2ccc(/C(=N/O)NCc3ccc(OC)cc3)cn2)c(OC)c1,10
20,CCOc1cccc(-c2nc(Cn3cc(C)nc3CC)co2)c1,7
21,Cc1ccccc1-c1nc(CN2CCN(C/C=C/c3ccccc3)CC2)co1,-34
22,CCN(CC)CCN(C)Cc1coc(-c2cccs2)n1,4
23,COc1cccc(-c2nc(Cn3nc(N)cc3C)co2)c1,18
24,CCOc1ccccc1-c1nc(CNCc2ccc(C(C)(C)C)cc2)co1,6
25,COc1ccc(-c2nc(CN3CCN(c4ccc(C(C)=O)cc4)CC3)co2)cc1,4
26,Clc1ccccc1-c1nc(CN(CCc2ccccc2)Cc2ccccc2)co1,17
27,CCC(C)(C)N/C(=N\O)c1ccc(Oc2cccc3c2OC(C)(C)C3)nc1,11

row,SMILES,% inhibition [%]
1,CCOc1ccc(-c2nc(CNCc3cccc(OC)c3OC)co2)cc1,3
2,Fc1cccc(-c2nc(CN3CCC4CCCCC4C3)co2)c1 (stereo not given),0
3,COc1ccc(-c2nc(CNC34C[C@H]5C[C@@H](C3)C[C@@H](C4)C5)co2)cc1,3
4,Cc1ccc(Oc2ccc(/C(=N/O)NC3CCCC3)cn2)c(C)c1,91
5,CCN(CCN(C)C)Cc1coc(-c2ccc(C(C)(C)C)cc2)n1,99
6,Clc1ccccc1-c1nc(CN2CCN(c3ccccn3)CC2)co1,4
7,COC(=O)C1CCN(/C(=N\O)c2cccnc2OCC2CCCCC2)CC1,6
8,Cc1ccc(-c2nc(CN3CCN(c4ccc(F)cc4)CC3)co2)cc1,0
9,O/N=C(\NCC1CCCCC1)c1ccc(Oc2ccc3ccccc3c2)nc1,6
10,C=CCc1ccc(Oc2cc(/C(=N/O)NCc3ccc(OC)cc3)ccn2)c(OC)c1,88
11,C1=C(CCNCc2coc(-c3cccs3)n2)CCCC1,-10
12,CC(C)c1ccc(N/C(=N\O)c2ccnc(Oc3ccc(F)c(Cl)c3)c2)cc1,0
13,CCC(CC)N/C(=N\O)c1ccc(Oc2ccc(C)cc2C)nc1,26
14,COc1cc(-c2nc(CN3CC[C@H]4CCCC[C@@H]4C3)co2)cc(OC)c1OC,-12
15,O/N=C(\NCc1c(F)cccc1F)c1ccnc(Oc2ccc(F)c(Cl)c2)c1,30
16,CN(/C(=N\O)c1ccnc(Oc2ccc(F)c(Cl)c2)c1)C1CCCCC1,94
17,Cc1ccc(/C(=N/O)NC2CCc3ccccc32)c(Oc2cc(Cl)ccc2Cl)n1 (stereo not given),-38
18,Cc1ccccc1-c1nc(CNC(C)C2CCCCC2)co1 (stereo not given),23
19,Cc1cccc(Oc2ncccc2/C(=N/O)N2CCOCC2)c1C,10
20,O/N=C(\NC1CCC1)c1ccc(Oc2ccc3ccccc3c2)nc1,96
21,O/N=C(\NC1CCN(Cc2ccccc2)C1)c1cccnc1Oc1ccccc1Cl (stereo not given),2
22,Clc1ccc(-c2nc(CNCCCN3CCCC3)co2)c(Cl)c1,98
23,COc1ccc(Oc2nc(C)ccc2/C(=N/O)NC2CCCC2)cc1,101
24,CCCN/C(=N\O)c1ccc(C)nc1Oc1ccc(C)cc1OC,22
25,Cc1ccc(/C(=N/O)N2CCN(c3ccccc3)CC2)c(Oc2ccc(F)cc2)n1,20
26,CCOc1ccc(-c2nc(CN3CCN(c4cccc(Cl)c4)CC3)co2)cc1,-2
27,CSc1ccc(Oc2ccc(/C(=N/O)NC3CCC(C)CC3)cn2)cc1 (stereo not given),81

row,SMILES,% inhibition [%]
1,N/C(=N\O)c1cccnc1Oc1ccc(Cl)cc1,59
2,CCOc1ccc(Oc2cc(/C(=N/O)NC3CC(C)CC(C)(C)C3)ccn2)cc1 (stereo not given),29
3,CC1CC(N/C(=N\O)c2ccc(Oc3ccc4ccccc4c3)nc2)CC(C)(C)C1 (stereo not given),4
4,Cc1ccc(Oc2nc(C)ccc2/C(=N/O)N2CCC3CCCCC3C2)c(C)c1 (stereo not given),10
5,CC(C)(C)CN/C(=N\O)c1cccnc1Oc1ccc(Cl)cc1,99
6,CCOc1ccccc1CN/C(=N\O)c1cccnc1Oc1ccc(F)cc1,5
7,Cc1ccc(/C(=N/O)N2c3ccccc3CCC2C)c(Oc2cccc(F)c2)n1 (stereo not given),34
8,Cc1ccc(/C(=N/O)N(C)c2ccccc2)c(OCc2ccccc2F)n1,-4
9,COc1ccc(Oc2cc(/C(=N/O)NCc3cc(F)cc(F)c3)ccn2)cc1,5
10,Cc1ccc(Oc2ncccc2/C(=N/O)NCc2ccncc2)c2c1CCC2,8
11,CC(C)(C)CNCc1coc(-c2ccccc2Br)n1,7
12,Cc1ccc(/C(=N/O)NC2CC2)c(Oc2cccc3cccnc23)n1,29
13,c1ccc(N2CCN(Cc3coc(-c4ccco4)n3)CC2)nc1,4
14,COCC(C)NCc1coc(-c2ccccc2C)n1 (stereo not given),9
15,CN(C)CCN(Cc1ccccc1)Cc1coc(-c2cccc(F)c2)n1,-25
16,Cc1ccc(/C(=N/O)NCCN2CCCC2)c(Oc2ccc(F)cc2)n1,91
17,C[C@H]1C(NCc2coc(-c3ccccc3Br)n2)C[C@@H]2C[C@H]1C2(C)C (stereo not given in full),98
18,Cc1cc(C)cc(Oc2ccc(/C(=N/O)NCC3CCCCC3)cn2)c1,21
19,O/N=C(\NCc1ccncc1)c1ccnc(Oc2ccc(F)c(F)c2)c1,8
20,NCCc1cn(Cc2coc(-c3cccc4ccccc34)n2)cn1,73
21,Cc1ccc(-c2nc(CNC(c3ccccc3)c3ccccc3)co2)cc1,-9
22,CN(Cc1coc(-c2ccc(Br)cc2)n1)CC1OCCO1,11
23,c1ccc(-c2nc(CN3CCC4CCCCC4C3)co2)cc1 (stereo not given),37
24,CC(C)(C)COc1ncccc1/C(=N/O)N1CCCc2ccccc21,100
